An excerpt weighted towards active compounds, which were near 6.8% of everything screened.
MK inhibit = blocks S. pneumoniae mevalonate kinase; purified MK, PK/LDH-coupled NADH absorbance 340 nm; inhibition, % at 10 µM; actives 0.48% (n = 65,000); AID 555;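 active = ranked among the strongest by inhibition in the single 10 µM screen, a fixed top-ranked set picked for dose follow-up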
PMK inhibit = S. pneumoniae PMK inhibition; purified PMK, PK/LDH-coupled NADH absorbance 340 nm; inhibition, % at 10 µM; actives 0.49% (n = 65,000);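 active = top-ranked compounds by inhibition in the single 10 µM screen, taking a fixed number of the strongest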;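 also: 0% = full reaction with DMSO carrier and 100% = background rate without enzyme reaction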
Autofluor 339 = intrinsic fluorescence of library compounds, ex339/em460 – biochemical, MLSMR library, data from DPM-DC assay, artefact control, profiling panel | compound autofluorescence, ex339/em460 nm, NADH buffer; hits give high values; 1 = no-compound wells, NADH background | fluorescence fold increase at 10 µM | actives 5.5% (n = 65,000) | AID 709;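 active = at 10 µM, mean starting fluorescence two-fold or more over control wells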;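 also: signal is the first read of a kinetic run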
A340 absorber = compounds absorbing at 340 nm. 65,000 tested, under 10 active. AID 708. compound absorbance at 340 nm, fold over control. fold change at 10 µM;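 active = at 10 µM dose, initial 340 nm absorbance at least 2 fold that of control wells; inactive = change under 2 fold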;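 also: initial absorbance extrapolated from kinetic A340 decline of NADH oxidation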
NADH enzymes = inhibition of NAD/NADH coupling enzymes, library profiling; coupled PK/LDH NADH assays, four targets; IC50, µM (doses to about 10 µM), inactives show at the highest dose inhibition; actives 0.02% (n = 65,000);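 active = single-dose screening hits from any of four coupled enzyme assays that gave an IC50 when retested across doses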;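 also: the DPM-DC format reads NADH fluorescence rather than 340 nm absorbance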
Spn DPM-DC inh = blocks S. pneumoniae diphosphomevalonate decarboxylase; purified DPM-DC, PK/LDH coupled NADH fluorescence; actives 0.49% (n = 65,000); calls only at 10 µM;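 active = the 320 compounds with the highest percent inhibition in the single-dose primary screen, excluding strongly autofluorescent ones, cut at about 32% in these data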;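 also: kinetic rate of NADH fluorescence loss reporting ADP formed by the decarboxylase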
* marks the source's active call; other numbers are inactive results; i = inactive; · = no result shown; + = active, no number.

SMILES	MK inhibit	PMK inhibit	Autofluor 339	A340 absorber	NADH enzymes	Spn DPM-DC inh
O=C(Cn1nnc(-c2ccccc2NC(=O)c2cccs2)n1)Nc1ccccc1	11	15	2.4*	0.99	13%	i
CCOCCOC(=O)C1=C(C)NC2=C(C(=O)CC(c3cccs3)C2)C1c1ccsc1 (centres undefined)	4	0	2.1*	1.1	2%	·
CCCCCn1c(CN2CCN(C)CC2)nc2c1c(=O)n(C)c(=O)n2C	4	1	1	0.98	2%	i
CCN1CCN(CC(=O)Nc2cccc(C)c2)C(=O)C1=O	4	18	1.2	1	7%	i
O=C(CN1C(=O)c2ccccc2C1=O)Nc1ccccc1C(=O)N1CCCC1	4	21	1	0.98	3%	i
Cc1cc2c(C)cc(=O)oc2c2c1NCCC2	12	1	3.6*	1.1	7%	·
COc1ccc(-c2nc(C(N)=O)c3[nH]c(=O)n(-c4cccc(Cl)c4)c3n2)cc1OC	1	11	1.1	1	1%	i
COc1ccc(C2c3c(oc4ccc(F)cc4c3=O)C(=O)N2CCN2CCOCC2)cc1OC (centres undefined)	4	2	1.1	1.1	4%	i
CCOC(=O)C1CCN(CC(=O)Nc2c(C(=O)OC)[nH]c3ccccc23)CC1	16	10	1.4	1	9%	i
COCCN1C(=O)c2oc3cc(C)c(C)cc3c(=O)c2C1c1cccc(O)c1 (centres undefined)	2	11	1.1	1	4%	i
CCOC(=O)c1sc(C)c2c1NC1(CCCCC1)NC2=O	14	12	3.9*	1.1	13%	·
COc1cc2c(cc1OC)C(c1ccc3c(c1)OCO3)C1=C(CC(C)(C)CC1=O)N2 (centres undefined)	5	17	4.9*	1.1	11%	·
OC1CN=C2C=CC=CN2C1 (centres undefined)	4	9	2.2*	1	13%	i
CCOc1nc(-c2ccc(OC)cc2)ccc1-c1noc(C)n1	6	8	3.8*	1.2	7%	·
CCOc1ccc(S(=O)(=O)Nc2ccccc2C(=O)NCc2ccco2)cc1	0	12	4.9*	1	6%	·
COc1cc2cc(C(c3nnnn3C3CCCC3)N3CCCCC3)c(=O)[nH]c2cc1OC (centres undefined)	6	5	3.5*	1.1	6%	·
COc1ccc2oc(=O)c(NC(=O)C3CCCCC3)cc2c1	1	14	4.2*	1.1	8%	·
c1ccc2sc(Cc3nnc4n3CCCCC4)nc2c1	6	3	1.1	1.1	3%	i
CCCOC(=O)C1=C(C)NC2=C(C(=O)CC(C)(C)C2)C1c1ccc(N(C)C)cc1 (centres undefined)	0	0	1.1	1.1	1%	i
CC(=O)Nc1cccc(-c2nnc(SCc3ccccc3C#N)n2C)c1	13	1	1	0.98	5%	i
CCCSc1nnc(NC(=O)c2sc3nc(-c4cccs4)ccc3c2N)s1	0	5	4.5*	1.2	3%	·
NC(=O)Cc1c[nH]c2cccc(O)c12	3	0	1.1	1	1%	i
O=C(Nc1c(-c2ccccc2)nc2ccccn12)c1ccco1	5	4	1.1	1	2%	i
C=CCn1c(N(C)C)nc2c1c(=O)[nH]c(=O)n2C	3	9	0.96	1	5%	i
COc1ccc(-c2cc(C(F)F)n3ncc(C(=O)NCCCN4CCCC4=O)c3n2)cc1	6	15	2.2*	1.1	11%	·
SMILES	MK inhibit	PMK inhibit	Autofluor 339	A340 absorber	NADH enzymes	Spn DPM-DC inh
O=C(Nc1cccc(-c2nc3cccnc3s2)c1)c1ccco1	0	17	1.2	1	6%	i
O=C(O)CCc1ccc(-c2cccs2)n1CC1CCCO1 (centres undefined)	5	1	3*	1.1	12%	i
CN(C)c1oc(COc2ccc(F)cc2)nc1C#N	10	4	1.1	1	5%	i
Cc1cc2oc(=O)cc(C)c2cc1NC(=O)CCC(=O)O	9	5	2.5*	0.99	11%	i
CCOc1ccc(OCC)c(NC(=O)CCn2cccc2)c1	2	12	1.1	0.98	5%	i
COCCNc1oc(-c2ccccc2Cl)nc1C#N	5	6	1.7	1.1	8%	i
COc1cccc(N2CCN(Cc3cccnc3)CC2)c1	51*	0	1	1.1	6%	i
NC(=O)C1(N2CCCCC2)CCN(C(=O)CSc2nc3ccccc3s2)CC1	9	0	1.1	1	3%	i
CCc1ccc2[nH]c(=O)c(CN(Cc3ccc(OC)cc3)Cc3nnnn3CCOC)cc2c1	9	0	1.4	1.1	6%	i
Cc1ccc(S(=O)(=O)c2c(N)n(CCN3CCOCC3)c3nc4ccccc4nc23)cc1C	8	16	4.9*	1.1	12%	·
COc1ccc(N(CC(=O)NCc2cccs2)S(=O)(=O)c2cccnc2)cc1	47*	10	1	1.1	20%	i
COc1ccc(CN(C(=O)c2snc(C(N)=O)c2N)C(C(=O)NC(C)(C)C)c2ccco2)cc1 (centres undefined)	8	9	2.3*	1	6%	i
Cc1nc2nc[nH]n2c(=O)c1CCC(C)C	8	13	1.1	1	7%	i
OC(Cn1cccn1)c1ccccc1 (centres undefined)	0	10	1.1	1	4%	i
CC(=O)Oc1cc(OC(C)=O)c2c(C)cc(=O)oc2c1	0	0	2.2*	1.1	0%	·
CCOc1ccccc1C(=O)N1CCCCC1C (centres undefined)	0	11	1.1	1.1	4%	i
Cc1oc2c(C)c3oc(=O)c4c(c3cc2c1C)CCCC4	5	2	1.5	1.1	5%	i
Cc1ccc(-c2nc(C#N)c(NCCc3ccccn3)o2)cc1	1	10	2.6*	1	9%	i
Cc1ccc2nc(NC(=O)c3ccc(Cl)s3)sc2c1	1	5	2.1*	1.1	3%	·
CSc1cccc(NS(=O)(=O)c2ccc3c(c2)oc(=O)n3C)c1	11	16	1	1	9%	i
COc1ccc(C2C=C(c3ccc(C)cc3)Nc3ncnn32)cc1 (centres undefined)	2	7	2.4*	1.1	5%	·
CC(C)(C)OC(=O)NCCC(=O)Oc1ccc2ccc(=O)oc2c1	6	9	2.3*	1	8%	·
N#Cc1nc(-c2ccc(F)cc2)oc1NCCN1CCOCC1	9	3	2.1*	1.1	6%	·
COc1cc2c(cc1OC)-c1cc(N3CCCCCC3)nc(=O)n1CC2	2	15	2.5*	1.2	9%	i
COc1ccc(-c2nc(-c3ccncc3)no2)cc1OC	0	13	1.1	1	5%	i

Bioassay records as filed in PubChem BioAssay.
